Rows were chosen to be rich in hits. Some 1.9% of all compounds tested hit in one or more screens of this group.
Efa HMGR inh – inhibitors of E. faecalis class II HMGR, primary screen, biochemical, Enterococcus faecalis | AID 1066, 2008 | inhibition, % at 10 µM | HMG-CoA reductase (Enterococcus faecalis, mvaE) | purified E. faecalis HMGR, NADPH absorbance 340 nm kinetic | hit rate 0.41% among 190,000;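 active = inhibition above a set limit, the median over all tested compounds plus 3 SD, cut at about 9.5% in these data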;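 also: enzyme runs in reverse so mevalonate oxidation gives rising NADPH absorbance; 0% = complete reaction with DMSO and 100% = background rate lacking mevalonate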
dFosB act-1 – activators of delta FosB homodimer, primary screen, biochemical, fluorescence polarization, TAMRA-CDK5 oligo, single point | activation, % at 25 µM | purified delta FosB; percent of positive-control signal above neutral wells | hit rate 0.99% among 340,000;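 active = mean activation above about 17%, with every replicate also reaching it, limit read from the data, passing the limit was not always enough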
14-3-3 Bad PPI – inhibitors of 14-3-3 zeta/Bad binding, primary screen, biochemical, TR-FRET, bovine 14-3-3 zeta. TR-FRET 14-3-3zeta/Dy647-pBad peptide displacement, 1 h. AID 781, 2007. hit rate 0.71% among 220,000. inhibition, % at 21.7 µM. 14-3-3 protein zeta/delta (Bos taurus), P63103;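 active = inhibition above about 70%, limit read from the data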;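 also: 0% = full 14-3-3 plus peptide FRET controls and 100% = background without 14-3-3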
Target sequence (P63103 whole entry, looked up): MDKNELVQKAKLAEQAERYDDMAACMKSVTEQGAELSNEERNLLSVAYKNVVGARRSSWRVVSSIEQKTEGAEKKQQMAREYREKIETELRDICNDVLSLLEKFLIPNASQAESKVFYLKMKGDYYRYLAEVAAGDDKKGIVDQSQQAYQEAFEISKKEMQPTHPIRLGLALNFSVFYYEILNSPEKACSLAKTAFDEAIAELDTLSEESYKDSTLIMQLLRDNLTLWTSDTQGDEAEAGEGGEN
NCF1 inh – p47phox/p22phox peptide binding inhibitors, primary screen, biochemical, uHTS, NADPH oxidase regulatory subunit; hit rate 0.53% among 220,000; inhibition, % at 24.7 µM; Neutrophil cytosol factor 1 (Homo sapiens), P14598; AID 1274, 2008; fluorescence polarization, 2 h;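 active = inhibition above about 30%, limit read from the data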;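 also: 0% = p47phox with labelled peptide and 100% = labelled peptide alone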
dFosB act-2 – activators of mouse delta FosB DNA binding, confirmation, biochemical, fluorescence polarization, TAMRA-CDK5 oligo, cherry-picked samples. shares compounds with dFosB act-1. purified delta FosB; normalised: neutral wells 0, positive control 100. activation, % at 24.9 µM. 2,400 tested, under 10 active. AID 588690, 2011;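 active = highest replicate activation at or above 34% and every replicate reaching that threshold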;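 also: higher polarization means more probe DNA bound by delta FosB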
An asterisk follows results filed as active; x = no result shown.

SMILES	Efa HMGR inh	dFosB act-1	14-3-3 Bad PPI	NCF1 inh	dFosB act-2
CN(C)CC1CCCCC1OC(=O)c1ccc(Cl)cc1Cl (stereo not drawn)	1	-9	10	-7	x
Clc1ccc2c(c1)Nc1ccccc1CC2	x	0	x	x	x
CCOC(=O)c1sc(NC(=O)Nc2ccc(Cl)cc2)cc1C	-6	24*	11	-53	0
Cc1cccc(NC(=O)NNC(=O)CCc2ccccc2)c1	x	0	x	x	x
COc1ccccc1NS(=O)(=O)c1cccc(C(=O)N/N=C/c2ccc(NC(C)=O)cc2)c1	-5	29*	-7	-8	-1
CC(=O)c1sc(NC(=O)c2ccc(F)c(F)c2)nc1C	0	28*	-11	-2	1
Cc1ccccc1C(=O)Nc1ccc(N2CCCC2)cc1	-9	-1	-3	7	x
O=C(Nc1ccc2c(c1)C(=O)NC2=O)c1cccc(Cl)c1	x	25*	x	x	1
Cc1noc(C(=O)Nc2ccc(F)c(Cl)c2)c1Cl	x	24*	x	x	4
O=C(Nc1ccccc1C(=O)NC(Cc1ccccc1)C(=O)NC1CCCCC1)c1ccccc1 (stereo not drawn)	1	21*	1	8	5
Cc1cccc(Nc2nc(N)c([N+](=O)[O-])c(N3CCN(C)CC3)n2)c1	0	-3	-5	-3	x
CCC(C)[C@H](NC(=O)c1cn(CC)c2cc3c(cc2c1=O)OCO3)C(=O)NCCCn1ccnc1 (stereo partly drawn)	x	-11	x	x	x
O=C(NNC(=O)c1ccc(Cl)s1)c1csc(N2CCOCC2)n1	x	21*	x	x	-2
CCOC(=O)C1CCCN(Cc2ccccc2OCC)C1 (stereo not drawn)	-4	-2	19	-9	x
Cc1c(NC(=O)c2ccccc2)cccc1[N+](=O)[O-]	-1	3	5	-11	x
COc1ccccc1NCC(O)Cn1c2ccccc2c2ccccc21 (stereo not drawn)	-1	-11	-19	-9	x
O=C(OCC(O)C(O)C(O)C(SCc1ccccc1)SCc1ccccc1)c1ccccc1 (stereo not drawn)	x	23*	x	x	5
COc1cc(NC(=O)COc2ccccc2[N+](=O)[O-])ccc1NC(=O)c1ccco1	x	34*	x	x	3
CC1Cc2ccccc2N1C(=O)COC(=O)c1n[nH]c(=O)c2ccccc12 (stereo not drawn)	x	-13	x	x	x
CCN1Cc2c(/C=C/c3ccccc3)nc3ccc(OC)cc3c2N(c2cccc(Cl)c2)C1	x	21*	2	-41	4
O=C(Nc1cccc(NC(=O)c2ccc(Br)o2)n1)c1ccc(Br)o1	7	34*	75*	11	1
N#CCCN(C(=O)COC(=O)CNC(=O)c1cccs1)c1ccc(F)cc1	x	-5	x	x	x
Cc1cc(C)cc(N2CC(C(=O)Nc3cc(C)on3)CC2=O)c1 (stereo not drawn)	x	4	x	x	x
O=C(Cc1sc(-c2ccccc2Cl)nc1-c1ccccc1)Nc1ccc(F)cc1	1	25*	-7	-8	-1
COc1ccc(C(=O)Nc2ccccc2C(=O)NC(Cc2ccc(O)cc2)C(=O)NNC(=O)c2ccccc2Cl)cc1 (stereo not drawn)	-6	42*	1	10	5
SMILES	Efa HMGR inh	dFosB act-1	14-3-3 Bad PPI	NCF1 inh	dFosB act-2
COc1ccc(-n2nc(C(=O)NCC(=O)Nc3cc(OC)c(OC)c(OC)c3)c3ccccc3c2=O)cc1	x	11	x	x	x
O=C(NC1CCN(Cc2ccccc2)CC1)c1cccc(S(=O)(=O)Nc2ccc(SC(F)F)cc2)c1	x	26*	x	x	2
CC(CCc1ccco1)NC(=O)CCc1nnc2ccc(NCc3ccccc3Cl)nn12 (stereo not drawn)	x	22*	x	x	0
CC(=O)c1sc(NC(=O)c2ccc(Cl)cc2)nc1C	x	34*	-11	-21	2
O=C(OCC(O)C(O)C(O)COC(=O)c1ccccc1)c1ccccc1 (stereo not drawn)	x	2	x	x	x
O=C(Nc1cccc(C(F)(F)F)c1)c1cccnc1N1CCN(CCO)CC1	-5	4	-7	-4	x
O=C(Nc1ccc2c(c1)C(=O)NC2=O)c1ccc(Cl)s1	-2	54*	28	-22	0
CN1/C(=C\C(=O)CSc2nnc(NCc3ccccc3)s2)C(C)(C)c2ccccc21	-2	23*	-29	-154	5

Assay outcomes deposited in PubChem by several laboratories.
